Compounds with a hit are over-represented: about 1.5% of the library has one in this group of screens.
IDE cell activ = human IDE activators in live cells, primary screen, fluorescence polarization, HEK cells, FAbeta-B substrate | Insulin-degrading enzyme (Homo sapiens), P14735 | FAbeta-B cleavage; 0% vehicle, 100% cell-free pure enzyme wells | activation, % at 5.96 µM | 340,000 compounds, 0.073% hits | AID 493087, 2011;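 active = activation above the mean of all tested compounds plus 3 SD, set per screening campaign, cut at about 17% in these data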
Cardiac RTF inh = cardiac RTF calcium sensitivity inhibitors, primary screen, biochemical, IANBD-TnC fluorescence, EC70 calcium; Troponin I, cardiac muscle (Homo sapiens) + Troponin T, cardiac muscle (Homo sapiens) + …; IANBD-labeled cardiac RTF, Ca2+ fluorescence; inhibition, % at 7.15 µM; 340,000 compounds, 0.12% hits; AID 493244, 2011;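 active = inhibition above the mean inhibition of all tested compounds plus 3 SD, cut at about 17% in these data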;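 also: assay run at fixed EC70 calcium of 1.6 mM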
CRFR2-BP ag = agonists of CRF-BP/CRF-R2 complex, primary screen, cell-based, HEK293, calcium dye fluorescence, uHTS; activation, % at 13.2 µM; CRF-binding protein / CRF receptor 2 complex (human); calcium dye fluorescence (FLIPR); percent of saturating CRF peptide response; 350,000 compounds, 0.46% hits;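 active = activation of at least 50%, plus an integration ratio under a set limit after plate pattern correction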;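 also: plate controls were neutral control wells without compound for no effect and CRF at EC100 for full effect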
CRFBP-R2 block = antagonists of CRF-BP/CRF-R2 complex, primary screen, cell-based, HEK293, calcium dye fluorescence, uHTS | AID 588475, 2011 | inhibition, % at 11.8 µM | 350,000 compounds, 0.59% hits | CRF-induced calcium fluorescence;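 active = inhibition of the ligand-induced calcium signal above about 50% at the single tested concentration, limit read from the data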
IDE inh = human IDE inhibitors in live cells, primary screen, fluorescence polarization, HEK cells, FAbetaB substrate; Insulin-degrading enzyme (Homo sapiens), P14735; FAbetaB cleavage; inhibition, % at 5.59 µM; 320,000 compounds, 0.41% hits;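 active = percent inhibition above the average of all tested compounds plus 3 SD, set per screening campaign, cut at about 16% in these data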;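 also: IDE supplied by intact live HEK cells; FP after avidin binding of uncleaved biotin substrate so inhibition keeps polarization high; 0% = DMSO wells and 100% = 60 µM reference IDE inhibitor Ii1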
RTF Ca sens act = cardiac RTF calcium sensitivity activators, primary screen, biochemical, IANBD-TnC fluorescence, EC20 calcium. Troponin I, cardiac muscle (Homo sapiens) + Troponin T, cardiac muscle (Homo sapiens) + …. IANBD-labeled TnC RTF fluorescence at EC20 calcium; 0% EC20 calcium, 100% full calcium. activation, % at 7.2 µM. 340,000 compounds, 0.24% hits. AID 493008, 2010;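 active = activation above the mean over all tested compounds plus 3 SD, cut at about 30% in these data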;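 also: rise in fluorescence read as greater calcium sensitivity of cardiac thin filaments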
RTF inh confirm = cardiac RTF calcium sensitivity inhibitors, confirmation, biochemical, fluorescence readout. shares compounds with Cardiac RTF inh. reconstituted cardiac thin filaments. inhibition, % at 7.15 µM. 360 compounds, 8% hits; in the data active = inhibition above about 18%
* marks the source's active call; other numbers are inactive results; nt = no result shown.

SMILES	IDE cell activ	Cardiac RTF inh	CRFR2-BP ag	CRFBP-R2 block	IDE inh	RTF Ca sens act	RTF inh confirm
Cc1cccc(NS(=O)(=O)c2cccc(C(=O)N3CCC3)c2)c1	-6.2	1.7	-0.5	-9.4	1.8	3.2	nt
c1ccc(Cc2nnc(-c3ccccc3)o2)cc1	3.8	17.0*	1.0	23.1	-2.3	-1.6	-1.0
Cc1ccc(NS(=O)(=O)c2ccc(Cl)c(C(=O)O)c2)cc1S(=O)(=O)N1CCOCC1	5.2	19.2*	0.6	-0.1	0.5	1.8	-3.1
CCN1C(=O)/C(=C\C=C2/C=CC=CN2CC)SC1=S	-9.4	-14.0	-2.9	10.9	3.8	17.1	nt
Cc1c(Cl)cccc1NS(=O)(=O)c1ccc2c(c1)C1C=CCC1C(c1ccc(C(=O)O)cc1)N2 (centres undefined)	-2.5	30.9*	4.4	-10.9	2.8	-32.9	-14.2
N#Cc1c(F)cccc1N1CCN(Cc2ccc3c(c2)OCO3)CC1	0.5	17.9*	-0.3	-3.0	2.6	-5.0	-1.5
COCCN1CCN(Cc2nc(C3(c4ccc(C)cc4)CCCC3)no2)CC1	2.6	19.4*	0.3	-24.9	1.9	-0.5	-1.5
COc1ccc(-c2nnc(SCc3c(C)noc3C)o2)cc1	5.2	18.2*	-1.6	-3.3	-1.0	0.3	-3.6
Cc1cnc(NC2=NCCC2)s1	2.3	45.5*	4.0	-3.0	-0.4	-8.6	-3.4
N=C(N)c1ccc(N=Nc2c(O)ccc3c2[nH]c2ccccc23)cc1	7.6	26.2*	-8.0	-9.8	nt	-23.6	29.8*
O=C(CN1C(=O)/C(=C\c2ccco2)SC1=S)Nc1ccc(O)cc1C(=O)O	-1.4	17.7*	1.2	-8.0	3.4	-8.8	-2.8
Cc1ccc(NC(=O)C2CC(=O)N(c3ccccc3Cl)C2)cc1S(=O)(=O)N1CCOCC1 (centres undefined)	4.0	-5.0	0.1	6.2	nt	-3.5	nt
Cc1ccc(/C=c2/sc3nnc(-c4ccccc4Cl)n3c2=O)o1	-3.3	-3.9	-0.6	-20.6	3.5	-0.7	nt
COc1ccc(-c2cnc(C(N)=O)c(=O)[nH]2)cc1	nt	nt	2.0	-12.6	nt	nt	nt
Cc1ccc(NS(=O)(=O)c2ccc(/C=C/C(=O)O)cc2)cc1Cl	-1.6	20.9*	-1.2	-8.0	-6.2	-0.9	-6.8
CCc1nnc(NC(=O)OCc2ccccc2)s1	2.3	16.9*	-1.4	-16.8	2.7	2.0	-1.5
CCOC(=O)c1c(N)sc2c(OC)c(Br)ccc12	-3.9	20.8*	-0.4	-14.4	8.6	-7.8	-5.8
O=C(COC(=O)CCSc1ccc(Cl)cc1)NCc1ccccc1Cl	6.6	17.6*	0.3	18.9	4.0	-0.7	-3.1
O=C(CN1CCN(Cc2ccc3c(c2)OCO3)CC1)Nc1ccc2[nH]c(=O)[nH]c2c1	3.4	3.4	-2.9	27.9	8.4	0.0	nt
O=C1C[C@@H](c2ccc(O)cc2)Oc2cc(O)cc(O)c21	-3.9	-6.0	1.2	0.9	4.2	1.4	nt
Cc1cccc(NC(=O)CCSc2ccccn2)c1	4.5	18.0*	0.7	2.8	5.1	-0.8	0.0
COc1cc(CNC2CCCC2)cc(OC)c1	3.1	17.7*	0.3	1.9	3.2	-2.1	-1.9
COc1ccc(C(=O)c2ccccc2O)c(O)c1	5.0	17.4*	-0.6	32.7	-3.1	-5.5	-3.2
CN(Cc1cn(-c2ccccc2)nc1-c1ccc(F)cc1)C(=O)CCC(=O)O	-0.7	17.2*	0.2	-10.2	4.6	-6.1	-6.5
Cc1ccccc1C(=O)N/N=C1/SCC(=O)N1Cc1ccccc1	2.2	18.3*	-0.3	4.5	2.4	2.7	1.5
O=C(CCc1ccc(S(=O)(=O)N2CCOCC2)cc1)Nc1c(F)cccc1F	-3.1	0.5	0.4	1.3	-0.1	0.5	nt
CCN(CC)c1ccc(S(=O)(=O)N2CCOCC2)cc1NC(=O)COC(=O)/C=C/c1ccco1	0.6	-4.1	0.9	1.1	nt	-2.6	nt
Cc1cccn2c(=O)c3cc(S(=O)(=O)c4ccccc4)c(=N)n(Cc4ccco4)c3nc12	8.3	-4.7	1.2	6.9	3.3	2.4	nt
COc1ccc(CN2CCNC(=O)C2CC(=O)N(C)C2CCOCC2)cc1OC (centres undefined)	nt	nt	-1.8	6.7	nt	nt	nt
O=C(NC1CCCC1)c1ccc2nc(-c3ccco3)c(-c3ccco3)nc2c1	1.1	17.8*	-4.8	18.4	-0.9	-19.7	-7.0
